# CHRM1 PAM – human CHRM1 positive allosteric modulation; CHO-K1 hM1, Fluo-8 calcium fluorescence, ACh EC20; 0% = ACh EC20, 100% = maximal ACh; activation, % at 3 µM; 0.088% of 360,000 active; in the data active means activation above about 19%, passing the limit was not always enough
# Target sequence (P11229 whole entry, looked up): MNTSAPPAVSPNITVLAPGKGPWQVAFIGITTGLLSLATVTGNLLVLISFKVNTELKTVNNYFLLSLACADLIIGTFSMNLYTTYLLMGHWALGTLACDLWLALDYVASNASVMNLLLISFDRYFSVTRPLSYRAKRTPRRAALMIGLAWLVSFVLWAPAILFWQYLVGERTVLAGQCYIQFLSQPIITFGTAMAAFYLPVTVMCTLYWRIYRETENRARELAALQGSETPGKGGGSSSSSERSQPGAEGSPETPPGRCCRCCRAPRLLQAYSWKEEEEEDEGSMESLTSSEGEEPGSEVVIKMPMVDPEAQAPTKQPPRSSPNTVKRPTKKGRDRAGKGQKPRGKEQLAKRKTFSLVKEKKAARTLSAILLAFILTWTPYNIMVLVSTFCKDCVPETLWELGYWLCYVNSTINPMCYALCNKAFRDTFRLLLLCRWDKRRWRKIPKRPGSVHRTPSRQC
# CHO-K1 Ca antag – M1 antagonist counterscreen hit in parental CHO-K1 cells; ATP-induced calcium, Fluo-8 fluorescence; inhibition, % at 3 µM; 0.6% of 360,000 active; AID 602250;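 active means inhibition above a per-plate cutoff, the plate's mean sample inhibition plus 3 SD, cut at about 24% in these data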;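 further: 0% = DMSO plus EC80 ATP and 100% = DMSO alone without ATP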
# M1 ag parental – M1 agonist counterscreen hit in parental CHO-K1 cells. Fluo-8 calcium fluorescence; scaled to maximal ATP response, vehicle zero. activation, % at 3 µM. 0.48% of 360,000 active; in the data active means activation above about 15%;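 further: untransfected CHO-K1 host cells lacking M1 receptor as counterscreen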
# CHRM1 agonist – activates human CHRM1 receptor; P11229; CHO-K1 hM1, Fluo-8 calcium fluorescence, agonist mode; 0% DMSO, 100% acetylcholine EC100; activation, % at 3 µM; 0.33% of 360,000 active;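 active means activation above the run's mean compound activation plus 3 SD, cut at about 16% in these data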;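 further: peak over basal fluorescence ratio within a 140 s kinetic read after compound addition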
# M1 antag – blocks human M1 muscarinic receptor | P11229 | CHO-K1 hM1, Fluo-8 calcium fluorescence, ACh EC80 antagonist | inhibition, % at 3 µM | 1.3% of 360,000 active;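 active means percent inhibition above its own plate's cutoff, namely the mean of that plate's compound wells plus 3 SD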;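 further: peak over basal fluorescence ratio during 140 s after agonist addition; 0% = ACh EC80 plus DMSO and 100% = DMSO alone without agonist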
# M1 PAM parental – nonselective activator or artifact in parental CHO-K1 calcium assay. ATP EC20, Fluo-8 calcium fluorescence; 0% at ATP EC20, 100% at ATP max. activation, % at 3 µM. 0.02% of 360,000 active. AID 602247;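 active means activation above the run cutoff, the mean activation of all test compounds plus 3 SD, cut at about 40% in these data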;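 further: peak over basal fluorescence ratio in a 140 s read after ATP addition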
# * marks the source's active call; other numbers are inactive results; / = no result given. Most compounds without a hit are left out; they make up all but 2.3% or so of the library.
SMILES,CHRM1 PAM,CHO-K1 Ca antag,M1 ag parental,CHRM1 agonist,M1 antag,M1 PAM parental
C[C@H](NC(=O)c1cccc([N+](=O)[O-])c1)C(=O)OCC(=O)c1ccccc1Br,3,2,3,-2,2,-3
O=S(=O)(c1ccc(NC(=S)N2CCCCC2CO)cc1)N1CCOCC1 (stereo unspecified),-4,-2,1,-1,-2,9
O=C1/C(=C/c2ccccc2)CCC1C1CCCC1 (stereo unspecified),6,9,0,-4,-9,-8
NC(=O)c1ccsc1NC(=O)COC(=O)CCc1ccccc1,-18,6,16*,6,23,-4
O=C(COC(=O)c1ccccc1C(=O)OCC(=O)NCCc1c[nH]c2ccccc12)NCCc1c[nH]c2ccccc12,-18,12,8,-4,34*,-4
CC(C)(C)c1ccc(S(=O)(=O)N2CCC(O)(c3ccc(Cl)cc3)CC2)cc1,-25,-1,5,-4,71*,5
Cc1ccccc1OCC(=O)Nc1ccc2c(c1)C(=O)N(CCC(=O)O)C2=O,26*,-5,0,8,-17,-14
CC(C)C(C(=O)Nc1ccncc1)c1ccc(Cl)cc1 (stereo unspecified),4,3,17*,9,-1,8
CN(C)Cc1cc(C(C)(C)c2ccccc2)ccc1O,-27,-3,3,-5,43*,7
C[C@@]12C(=O)Nc3ccc(Cl)cc3C(=O)N1[C@H]1c3ccccc3OC[C@@H]1[C@@H]2c1ccccc1,-15,-12,0,-3,33*,11
CCOCc1c(C(=O)NCC(c2ccco2)N2CCCC2)oc2ccccc12 (stereo unspecified),-18,14,0,-9,28*,-20
O=C(Nc1nc2c(s1)CN(Cc1ccccc1)CC2)C1CCC1,-10,-12,0,-8,46*,6
CC(=O)c1cccc(N(CC(=O)O)S(C)(=O)=O)c1,1,2,0,-4,-13,1
CC(C)C(NC(=O)c1ccccc1)C(=O)N1CCN(C/C=C/c2ccccc2)CC1 (stereo unspecified),-6,-15,0,-3,5,6
CC(C)CC(=O)NC(=S)Nc1sc2c(c1C(N)=O)CCC2,-9,38*,-1,1,4,-16
OC[C@@H]1CN(Cc2ccc(Cl)cc2)C[C@H](n2cnc3c(NCc4ccc(F)cc4)ncnc32)O1,2,-2,4,-1,-2,16
CCn1c(=S)[nH]c2c(=O)n(C)c(=O)n(C)c21,19,0,0,1,-23,-12
CC1(c2ccc(Cl)cc2)NC(=O)N(CC(=O)Nc2ccc3c(c2)OCO3)C1=O (stereo unspecified),-5,1,5,20*,4,-11
CCCCCCCC[n+]1cccc2c3ccccc3ccc21,-23,18,3,-4,98*,0
Cc1ccc(C)c(Cn2nnc(C(=O)Nc3ccc4c(c3)OCCO4)c2N)c1,5,19,14,28*,8,-25
Nc1c2ccccc2nc2ccccc12,8,-9,0,-10,-8,-9
Cc1ccc(C(=O)Nc2ccccc2N2CCN(C(=O)C(C)C)CC2)cc1C,-1,29*,1,-1,11,-27
CCOC(=O)C1CCN(C(=O)COc2ccc(Cl)cc2Cl)CC1,-7,24*,1,-2,17,-8
Nc1ccn(CC(=O)NCCNc2ccc([N+](=O)[O-])cn2)c(=O)n1,2,-10,0,-5,0,2
COc1ccccc1OCCCCOc1ccccc1C(C)=O,-16,5,12,-5,13,7
SMILES,CHRM1 PAM,CHO-K1 Ca antag,M1 ag parental,CHRM1 agonist,M1 antag,M1 PAM parental
CCOC(=O)C1CCCN(C(=O)CCCn2nnnc2CN2CCC(C)CC2)C1 (stereo unspecified),0,-12,1,22*,-8,2
OC(CCN1CCC2CCC(C2)C1)c1ccc(Br)cc1 (stereo unspecified),-25,-10,1,-5,37*,3
CC(C)CC(=O)OC1C(N2CCOCC2)c2c(ccc(/C=C/C(=O)N3CCOCC3)c2O)OC1(C)C (stereo unspecified),6,4,15*,-5,1,14
Cn1c2ccccc2c2cc(/C=N/NC(=O)c3cc(O)cc(O)c3)ccc21,0,1,-1,-1,8,-8
COc1cc(/C=C/C(=O)NC(=O)c2ccccc2O)ccc1O,8,-7,1,-2,-5,1
COCCCN1C(=O)C(CC(=O)NCCCN(C)C)CC(C(=O)N2CCOCC2)=C1C (stereo unspecified),2,-15,0,-3,-20,12
COc1ccc(C(c2nnnn2-c2ccc(OC)cc2)N2CCN(C/C=C/c3ccccc3)CC2)cc1 (stereo unspecified),-26,-9,0,-6,74*,4
O=C(CN1CCCC1)NC(c1ccccc1)c1ccccc1,-26,10,0,-8,69*,-13
O=C(COC(=O)C12CC3CC(CC(O)(C3)C1)C2)Nc1ccc(Cl)cc1F,2,-15,2,-3,2,9
COc1cc(C(C)=O)ccc1OCCN1CCC(Cc2ccccc2)CC1,-24,-6,2,-1,45*,-9
COc1ccc(CCNc2ncnc3c2oc2ccccc23)cc1OC,-19,44*,15,2,40*,-10
CCc1ccc(OCCCCN(C)Cc2ccccc2)cc1,-23,12,1,-8,33*,14
Cc1ccc(NC(=O)CSc2ncn[nH]2)cc1,-5,11,19*,-7,3,7
Cc1cccc(C)c1NC(=O)C(NC(=O)CN1C(=O)c2ccccc2C1=O)c1ccccc1 (stereo unspecified),-1,-1,0,-3,-9,17
CCOC(=O)Cc1nnc(NC(=O)CSc2ccc(C)cc2)s1,10,-18,4,19*,-8,28
Cc1cn([C@H]2C[C@H](O)[C@@H](/C=C/C(=O)N3CCN(Cc4ccc(F)cc4)CC3)O2)c(=O)[nH]c1=O,-4,-3,0,-1,-8,-1
O=C(COC(=O)c1ccc(CO)cc1)Nc1ccc(OC(F)F)cc1,-1,-8,1,-3,-5,3
COc1ccc(NC(=O)CN(C)C(=O)c2cc(-c3ccc(Cl)cc3)nc3ccccc23)cc1,-4,8,8,-4,20,3
Cc1sc2nc(CSCC(=O)NC3(C#N)CCCCC3)[nH]c(=O)c2c1C,3,-8,0,-5,0,0
Cc1ccc(S(=O)(=O)n2c(C)nc3cc(C)ccc32)cc1,1,-10,0,-1,-2,3
